Values without a mark were called inactive. For some of these results: Results with a measured potency or affinity are listed apart. Active and inactive are the calls of the source. The rule behind the calls is not given here.

For experiment [1] the following is noted: Ebola virus entry assay, green fluorescence channel.
The conditions of experiment [2]: Ebola virus entry assay, blue channel fluorescence.
For experiment [3] the following is noted: Ebola virus entry assay, ratio channel.
For experiment [4] the following is noted: Ebola virus entry assay, reporter ratio channel; Channel type: primary.
Throughout, for efficacy: 0% is about no effect.

With `C[C@]12CCC(=O)C=C1C=C[C@@H]1[C@@H]2CC[C@@]2(C)[C@H]1CC[C@@]21CCC(=O)O1`, the efficacy in experiment [1] was 123%. Further, the half-maximal activity concentration (AC50) in experiment [2] and in experiment [4] was 39.8 µM (active) throughout. Besides, in experiment [3], the outcome was inactive.

With `CCCCNc1ccc(C(=O)OCCN(CC)CC)cc1`, the efficacy in experiment [1] was 87.1%. Further, the half-maximal activity concentration (AC50) in experiment [2] is 39.8 µM (active); in experiment [3] it was 22.4 µM (active); in experiment [4] it was 22.4 µM (active).

For `c1ccc(C(O[C@H]2CCCN(CCc3ccc4c(c3)OCO4)C2)c2ccccc2)cc1`, the efficacy in experiment [1] was 57.8%. Besides, the values for the AC50 in experiment [2], in experiment [3] and in experiment [4] were 28.2 µM (active), 25.1 µM (active) and 25.1 µM (active), respectively.

Consider `c1ccc(OCc2ccc(CCCN3CCOCC3)cc2)cc1`, for which, in experiment [1], the efficacy is 89.3%. The AC50 in experiment [2] was 22.4 µM (active); in experiment [3] it was 20 µM (active); in experiment [4], 20 µM (active).

Regarding `CCCCOc1cc(C(=O)NCCN(CC)CC)c2ccccc2n1`, in experiment [1], the efficacy was 119%. In addition, the AC50 in experiment [2] is 12.6 µM (active); in experiment [3], 10 µM (active); in experiment [4] it was 10 µM (active).

On to `COC(=O)C1=C(C)NC(C)=C(C(=O)OCCCN2CCC(c3ccccc3)(c3ccccc3)CC2)C1c1cccc([N+](=O)[O-])c1` (stereo not given), for which the efficacy in experiment [1] was -179%. The figures for the AC50 in experiment [2], in experiment [3] and in experiment [4] were 2.82 µM (active), 2.51 µM (active) and 2.51 µM (active), respectively.

As for `CCCCCCCCCCCC[N+](C)(C)Cc1ccccc1`, the efficacy in experiment [1] was -253%. Moreover, the AC50 was 22.4 µM (active) in experiment [2], 2.51 µM (active) in experiment [3] and 2.51 µM (active) in experiment [4].

With `CCCCNc1c(C(=O)OCC)c(C)nc2c1cnn2CC`, the efficacy in experiment [1] was -35%. The results for the AC50 in experiment [2], in experiment [3] and in experiment [4] were 25.1 µM (active), 22.4 µM (active) and 22.4 µM (active), respectively.

`CC[n+]1c(-c2ccccc2)c2cc(N)ccc2c2ccc(N)cc21`: the efficacy in experiment [1] is 67.8%. Moreover, the AC50 is 28.2 µM (active) in experiment [2], 14.1 µM (active) in experiment [3] and 14.1 µM (active) in experiment [4].

For `CN(C)CCCN1c2ccccc2Sc2ccc(C(F)(F)F)cc21`, the efficacy in experiment [1] was -67.9%. Further, the AC50 in experiment [2] was 3.16 µM (active); in experiment [3], 2.82 µM (active); in experiment [4], 2.82 µM (active).

For the compound `CN1CCN(C2Cc3ccccc3Sc3ccc(Cl)cc32)CC1` (stereo not given), in experiment [1], the efficacy is 95.7%. Besides, the AC50 in experiment [2], in experiment [3] and in experiment [4] was 5.01 µM (active) throughout.

For `CN(C)CCCOC1(Cc2ccccc2)CCCCCC1`, the efficacy in experiment [1] was 64.1%. Further, the AC50 in experiment [2] was 17.8 µM (active); in experiment [3], 14.1 µM (active); in experiment [4], 14.1 µM (active).

Consider `CC1CCCCN1CCCOC(=O)c1ccc(OC2CCCCC2)cc1` (stereo not given), for which the efficacy in experiment [1] is 86.1%. The AC50 is 8.91 µM (active) in experiment [2], 7.94 µM (active) in experiment [3] and 7.94 µM (active) in experiment [4].

In the case of `COc1ccc2c(c1)c(CC(=O)O)c(C)n2C(=O)c1ccc(Cl)cc1`, in experiment [1], the efficacy was 67.4%. Besides, the result in experiment [2], in experiment [3] and in experiment [4] was inactive.

Turning to `Cc1nc2sccn2c(=O)c1CCN1CCC(=C(c2ccc(F)cc2)c2ccc(F)cc2)CC1`, in experiment [1], the efficacy was 82.1%. Further, the results for the AC50 in experiment [2], in experiment [3] and in experiment [4] were 17.8 µM (active), 15.8 µM (active) and 15.8 µM (active), respectively.

For `CN1CCC(=C2c3ccccc3CCc3sccc32)CC1`, the efficacy in experiment [1] is 69.4%. Further, the AC50 in experiment [2], in experiment [3] and in experiment [4] was 8.91 µM (active) each time.

Take `C[C@H]1C[C@H]2[C@@H]3CCC4=CC(=O)C=C[C@]4(C)[C@@]3(Cl)[C@@H](O)C[C@]2(C)[C@@]1(O)C(=O)CO`: the efficacy in experiment [1] is 103%. Besides, the AC50 in experiment [2] was 25.1 µM (active); in experiment [3], 20 µM (active); in experiment [4], 20 µM (active).

As to `O=C1NCN(c2ccccc2)C12CCN(CCCC(c1ccc(F)cc1)c1ccc(F)cc1)CC2`, the efficacy in experiment [1] is 83.4%. Moreover, the half-maximal activity concentration (AC50) is 1.41 µM (active) in experiment [2], 1.26 µM (active) in experiment [3] and 1.26 µM (active) in experiment [4].

As to `CC(CC1c2ccccc2CCc2ccccc21)CN(C)C` (stereo not given), the efficacy in experiment [1] was 28.4%. The half-maximal activity concentration (AC50) was 6.31 µM (active) in experiment [2], 3.98 µM (active) in experiment [3] and 3.98 µM (active) in experiment [4].

Consider `COc1cccc2c1C(=O)c1c(O)c3c(c(O)c1C2=O)C[C@@](O)(C(C)=O)C[C@@H]3O[C@H]1C[C@H](N)[C@H](O)[C@H](C)O1`, for which the efficacy in experiment [1] was 54.5%. Moreover, the AC50 in experiment [2], in experiment [3] and in experiment [4] was 5.01 µM (active) throughout.

Regarding `CN(C)C(=S)SC(=S)N(C)C`, in experiment [1], the efficacy is -50.4%. The AC50 in experiment [2] is 5.62 µM (active); in experiment [3], 5.01 µM (active); in experiment [4], 5.01 µM (active).

Turning to `Oc1c(Cl)cc(Cl)c2cccnc12`, the efficacy in experiment [1] is 73.4%. Also, the AC50 in experiment [2] and in experiment [4] was 39.8 µM (active) each time. The result in experiment [3] was inactive.

`O=C1OC2(c3ccccc31)c1cc(I)c(O)c(I)c1Oc1c2cc(I)c(O)c1I`: the efficacy in experiment [1] is 162%. Besides, the compound was classed as inactive in experiment [2] and in experiment [3]. Besides, the AC50 in experiment [4] is 39.8 µM (active).

With `Clc1ccc(Cn2c(CN3CCCC3)nc3ccccc32)cc1`, in experiment [1], the efficacy is 99.2%. The values for the AC50 in experiment [2], in experiment [3] and in experiment [4] were 28.2 µM (active), 22.4 µM (active) and 22.4 µM (active), respectively.

On to `Cc1ccc2c(Br)cc(Br)c(O)c2n1`, for which, in experiment [1], the efficacy is 99.5%. The AC50 in experiment [2] is 35.5 µM (active); in experiment [3], 39.8 µM (active); in experiment [4], 39.8 µM (active).

For the origin of these results see PubChem BioAssay (NCATS).
